FBW7 activator: activators of human E3 ligase FBW7; Q969H0; AlphaScreen FBW7–phospho-cyclin E peptide binding, activator screen; normalized activity (activation), % at 26.1 µM; 650,000 compounds, 0.13% hits; AID 1259310; in the data active means normalized activity above about 1.9%;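 further: purified mutant Fbw7 with reduced substrate affinity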
MITF inh: inhibitors of human MITF. AlphaScreen MITF homodimerization, bead proximity signal. inhibition, % at 2.6 µM. 650,000 compounds, 0.91% hits. AID 1259374; in the data active means inhibition above about 50%
GPR151 activ: activators of human GPR151; activation, % at 11.2 µM; 650,000 compounds, 1% hits; AID 1508602; PathHunter beta-arrestin GPR151 cells, luminescence; Q8TDV0; in the data active means activation above about 4.9%
TEAD-YAP block: TEAD-YAP interaction inhibition. HEK-TIYL cells, TEAD-Gal4/YAP UAS-luciferase luminescence. inhibition, % at 9.12 µM. 640,000 compounds, 1.4% hits; in the data active means inhibition above about 32%
MITF inh conf: human MITF inhibition, confirmation; shares compounds with MITF inh; AlphaScreen MITF homodimerization, biotin/His-MITF beads; inhibition, % at 2.6 µM; 4,700 compounds, 16% hits;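 active means inhibition above a cutoff derived from the DMSO control wells, cut at about 28% in these data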;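 further: inhibitors lower the bead chemiluminescence by keeping MITF from dimerizing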
AlphaScreen intf2: optically interferes with AlphaScreen signal | shares compounds with MITF inh | LysRS AlphaScreen counterscreen, signal interference, triplicate | inhibition, % at 2.6 µM | 4,700 compounds, 7.6% hits | AID 1259376;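 active means inhibition above a cutoff derived from the DMSO control wells, cut at about 30% in these data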
Each line names hits and unclear results; the compound was inactive in the other large screens (follow-up assays come after a bar, where shown); ! = repeats disagree. A selection: hits, their analogues and other compounds. The true share with any hit is near 3.4%.

CN(C)C(=O)Oc1ccc2cc(-c3ccc(Cl)cc3)c(=O)oc2c1	none
COC1=CC23CCCN2CCc2cc4c(cc2C3C1O)OCO4 (stereo not given)	none
Fc1ccc(CNCCc2c[nH]c3ccccc23)cc1F	MITF inh 53.9 | MITF inh conf inactive | AlphaScreen intf2 inactive
O=C(Nc1nc2ccccc2s1)c1c(O)c2c(n(Cc3ccco3)c1=O)CCCC2	none
CC(=O)c1ccc(N2CCN(Cc3ccc(F)c(F)c3)CC2)cc1	none
OCCN1CCN(Cc2ccc(F)c(Br)c2)CC1	MITF inh 72.7 | MITF inh conf inactive | AlphaScreen intf2 inactive
Cc1ccccc1CN1CCN(C(C)C)CC1	MITF inh 77.7 | MITF inh conf inactive | AlphaScreen intf2 inactive
C1CCC(N2CCN(C3CC4CCC3C4)CC2)C1 (stereo not given)	MITF inh 67.2 | MITF inh conf inactive | AlphaScreen intf2 inactive
COc1cccc(CN2CCN(C)C(CCO)C2)c1OC (stereo not given)	none
O=c1c2ccccc2nc(/C=C/c2ccccc2)n1-c1ccccc1	none
CCC(C)N1CCN(Cc2cc(OC)c(OC)cc2OC)CC1 (stereo not given)	MITF inh 64 | MITF inh conf inactive | AlphaScreen intf2 inactive
CC12CC[C@H]3[C@@H](CC=C4C[C@@H](O)CCC43C)[C@@H]1CCC2=O (stereo not given in full)	none
CCOC(=O)C1C2NC(=S)N(c3ccccc3)C1(C)Oc1c(OC)cccc12 (stereo not given)	none
COc1ccccc1OCC#CCN1CCCC(C)C1 (stereo not given)	MITF inh 58 | MITF inh conf inactive | AlphaScreen intf2 inactive
COc1ccccc1N1CCN(Cc2ccccc2C)CC1	none
Cc1nn(CCC#N)c2c1P(=S)(N1CCOCC1)OC(c1ccccc1)=N2 (stereo not given)	none
CN1CCN(Cc2cc(F)ccc2F)CC1	MITF inh 69 | MITF inh conf inactive | AlphaScreen intf2 inactive
CCc1nnc(NC(=O)CCc2nc(C3=CCN(C)CC3)no2)s1	MITF inh 58.3 | MITF inh conf 59.7 | AlphaScreen intf2 39.0
CC(=O)c1ccc(N2CCN(Cc3ccccc3F)CC2)cc1	MITF inh 51 | MITF inh conf inactive | AlphaScreen intf2 inactive
CCC(C)N1CCN(Cc2ccc3c(c2)OCO3)CC1 (stereo not given)	MITF inh 71 | MITF inh conf inactive | AlphaScreen intf2 inactive
CCCCC1(C)NC(=O)N(CC(=O)Nc2ccc(C#N)c(Cl)c2)C1=O (stereo not given)	none
Clc1ccc(OCCCCCn2ccnc2)c(Cl)c1	none
Cc1ccc(NC(=O)c2c(O)c3ccccc3n(Cc3ccccc3)c2=O)nc1	none
Cc1cccc(CN2CCN(C(=O)COc3ccc(Cl)cc3)CC2)c1	none
Cc1ccc(-c2nc(CSCC(=O)N3CCC4(CC3)OCCO4)c(C)o2)cc1	TEAD-YAP block 50
CCOc1ccc(CN2CCN(C(C)CC)CC2)cc1 (stereo not given)	MITF inh 66 | MITF inh conf inactive | AlphaScreen intf2 inactive
COc1cc(/C=C2\C(=O)NC(=O)N(c3cc(C)ccc3C)C2=O)ccc1O	none
O=C(CF)NC(Nc1ccc(Cl)cc1)C(Cl)(Cl)Cl (stereo not given)	none
COc1ccc(/C=C/c2cc(O)cc(O)c2)cc1	TEAD-YAP block 92
O=C1NC(=O)N(c2ccccc2)C(=O)/C1=C\c1ccc2c(c1)OCO2	none
C[N+]1(C)C2CCC1CC(O)C2 (stereo not given)	none
Cc1no[n+]([O-])c1COc1cccc(C=C2C(=O)NC(=S)NC2=O)c1	none
COc1ccc(CNC(=O)CN2CC=C(c3ccc(C)o3)CC2)cc1	none
CCN1CCN(Cc2cc(F)ccc2F)CC1	MITF inh 62 | MITF inh conf inactive | AlphaScreen intf2 inactive
COc1ccc(CN2CCN(Cc3cccc(OC)c3)CC2)cc1	MITF inh 63 | MITF inh conf inactive | AlphaScreen intf2 inactive
COc1cccc(N2CCN(Cc3ccc([N+](=O)[O-])cc3)CC2)c1	MITF inh 56.7 | MITF inh conf inactive | AlphaScreen intf2 inactive
COc1ccc(OC)c(CN2CCN(C(C)C)CC2)c1	MITF inh 71.7 | MITF inh conf inactive | AlphaScreen intf2 inactive
C[C@H]1OC[C@@H](C[N+](C)(C)C)O1	none
COc1cccc(CN2CCN(C(=O)COc3cccc(C)c3)CC2)c1	MITF inh 57 | MITF inh conf inactive | AlphaScreen intf2 inactive
COc1ccc(Br)cc1C=C(C#N)C#N	none

Screening results from PubChem.
